Screens as filed in PubChem.
Only some compounds are listed: those with a hit (about 2.1% of all), similar ones and a draw of the others.
aSyn yeast inh = rescues yeast growth from alpha-synuclein toxicity; Yeast expressing alpha-synuclein, growth rescue, BacTiter-Glo, 24 h; Potency, µM (top dose mostly 46.1 µM), for inactives: top-dose growth rescue (activation), hits mostly activators; hit rate 0.14% among 370,000; AID 652106; also: % of control where 0% means no effect; nearly all actives have a fitted effect of over 65% in size
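Screening used galactose-induced yeast with toxic alpha-synuclein levels, exposed to compound for 24 hr at 30 deg C. Cell growth, read with BacTiter-Glo luminescence, gave the measured signal.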
TDP-43 yeast inh = TDP-43 toxicity inhibition in yeast. TDP-43 expressing yeast growth rescue, BacTiter-Glo, 24 h. Potency, µM (top dose mostly 46.1 µM), without a hit: at the top dose growth rescue (activation), most hits filed as activators. hit rate 1.8% among 410,000. AID 652104; also: % of control where 0% means no effect; nearly all actives have a fitted effect of over 50% in size
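In this qHTS, compounds that restore growth of yeast expressing TDP-43 appear as activators. Cells (OD600=0.02, galactose medium, raffinose-pregrown) are incubated with compound 24 hr at 30 deg C and growth is quantified by BacTiter-Glo.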
Abeta rescue = compounds reversing amyloid beta toxicity in yeast; yeast expressing A-beta42, growth rescue, OD600, 48 h; response scale: 0% DMSO, 100% iron-clioquinol control; Potency, µM (series often up to 46.1 µM), hits mostly activators; hit rate 0.063% among 410,000; AID 1347071; also: nearly all actives have a fitted effect of over 55% in size
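Growth rescue measured by 600 nm absorbance after 48 h yeast culture at 30 C with compound. Values normalized between DMSO and an equimolar ferric chloride plus clioquinol control.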
FUS yeast rescue = suppressors of FUS proteinopathy in yeast. hit rate 0.24% among 390,000. AID 1347120. S. cerevisiae FUS-expressing, growth rescue, OD600, 24 h. Potency, µM (highest dose often 76.6 µM), hits mostly activators;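 also: plate controls were DMSO vehicle for no effect and reference control for full effect; nearly all actives have a fitted effect of over 55% in size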
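Toxicity suppression screen in FUS-yeast. Cells induced with 2% galactose, starting OD 0.005, treated 24hr at 30C with compounds at multiple final concentrations; growth by OD600.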
Starred values were filed as active, the others as inactive; i = inactive; ? = inconclusive; · = no result shown. Calls follow the shape of the dose curve; as a rule, active = well fitted curve in the direction sought with a large enough effect; inconclusive = small, poorly fitted or top-dose-only effect, or another doubt; inactive = no such curve, though single readings can be large; an effect the other way counts as inactive or inconclusive. Potency is read from the fitted curve at half-maximal effect.

SMILES	aSyn yeast inh	TDP-43 yeast inh	Abeta rescue	FUS yeast rescue
COc1ccc([C@H]2CC(=O)C=C(c3cccc(Cl)c3)C2)cc1	0%	18µM*	i	i
COc1ccc(-c2csc(C(C)(O)c3cccc(F)c3)n2)cc1OC (stereo not drawn)	-1%	35µM*	i	i
Cc1c2cnn(CC(=O)N3CCN(c4ccc(F)cc4)CC3)c(=O)c2c(C)n1Cc1ccc(F)cc1	·	-17%	i	i
COc1ccc(N2CCN(C(=O)c3nc(SC)ncc3Cl)CC2)cc1	·	20µM*	i	i
CC1CCN(C(=O)CSCC(=O)Nc2nc(-c3cccs3)cs2)CC1	-16%	35µM*	i	?
O=C(CN1C(=O)CC(c2ccco2)Sc2ccccc21)Nc1ccccc1F (stereo not drawn)	8%	32µM*	i	i
O=C1COc2ccccc2N1Cc1c(F)cccc1Cl	4%	11µM*	i	i
CCOC(=O)N1CCN(S(=O)(=O)c2ccc(C(=O)NNc3nc4cc(C)cc(C)c4s3)cc2)CC1	2%	5.6µM*	i	i
COc1ccc(OC)c(C(=O)Cn2nnc3ccccc3c2=O)c1	4%	-11%	i	i
O=C1c2ccccc2C2(c3ccccc3)N1CCN2C(=O)C(Cl)(Cl)Cl (stereo not drawn)	5%	13µM*	i	i
COc1ccc(S(=O)(=O)Nc2cccc3ccccc23)cc1	19%	·	·	·
NC(=S)NN=Cc1nccc2c(C(F)(F)C(F)(F)C(F)(F)F)cccc12	7.1µM*	?	i	i
Cc1ccc(OCCCCn2c(CCNC(=O)C3CCCCC3)nc3ccccc32)cc1	2%	·	·	·
CCn1nnc2cc(C(=O)Nc3cccc(Cl)c3C)ccc21	·	4%	i	i
CCS(=O)(=O)c1ncc(Cl)c(C(=O)Nc2ccccc2)n1	·	11µM*	i	i
CCOC(=O)[C@@]12CCC3=C1N(CCC3)C(=O)[C@H](CC(=O)N1CCSCC1)C2	·	·	·	i
O=C(NCc1ccc2c(c1)OCO2)C12CN(Cc3ccccc3)CC1C(c1cccc([N+](=O)[O-])c1)=NO2 (stereo not drawn)	-4%	-13%	i	28µM*
CC(C)(C)c1ccc(Cn2cnc(-c3ccc([N+](=O)[O-])cc3)c2)cc1	4%	32µM*	i	·
COc1ccc(C(=O)O/N=C(\N)c2cccc(C)c2)cc1OC	-52%	22µM*	i	i
Cc1cc(Nc2cccc(Cl)c2)nc2ccc(NC(=O)c3cccnc3)cc12	·	24%	i	i
COc1ccc(NC(=O)c2csc3c2CCCC3)cc1	0%	-8%	i	i
Cc1c(Cl)ccc2sc(N3CCN(C(=O)CS(=O)(=O)c4ccccc4)CC3)nc12	·	18µM*	13µM*	?
O=C(CCl)N(c1ccccc1)c1ccccc1	12%	18µM*	i	i
CCOC(=O)c1cc(-c2ccccc2)n(CCC(=O)Nc2ccc(Cl)c(C(F)(F)F)c2)c1C	·	21%	i	i
O=Cc1c(Sc2ccccc2)nc2ccccn2c1=O	18%	13µM*	i	i
SMILES	aSyn yeast inh	TDP-43 yeast inh	Abeta rescue	FUS yeast rescue
CCOc1cc(-c2ccc(OC(=O)c3ccc(C)cc3)c(OC)c2)cc(=O)c2c(C)oc(C)c12	·	18µM*	i	?
CCCCc1c(-c2cccc(F)c2)ncn1CCc1ccccc1OC	5%	0%	i	i
Cc1ccc(Cc2c(-c3ccc(F)cc3)nc3c(C)cc(Br)cn23)cc1	3%	22µM*	i	i
O=C(NCC1CCCO1)c1cc2c([nH]c3ccccc32)c(-c2cccc(Br)c2)n1 (stereo not drawn)	16%	10µM*	i	?
Cc1ccc(-c2nnn3c2nc(Cl)c2ccccc23)cc1	-17%	5%	i	i
CC(C(=O)c1ccccc1)[n+]1cccc(Cl)c1 (stereo not drawn)	-7%	·	·	·
Cc1c2n(c3ccccc13)CC/C2=N\O	4%	11µM*	i	i
COC(=O)c1ccc(/C=C(\C#N)C(=O)NC(C)c2ccccc2)cc1 (stereo not drawn)	?	13µM*	i	i
O=C(NCCSc1c[nH]c2ccccc12)c1ccccc1Cl	·	35µM*	i	i
C#CCN(C[C@@H]1[C@@H](OC(=O)NCc2ccco2)[C@@H](OC(=O)NCc2ccco2)Cn2c(=O)ccc(=O)n21)S(=O)(=O)c1ccc(C)cc1	-7%	21%	i	?
COc1ccc(CNC(=O)c2nc(S(=O)(=O)Cc3ccccc3)ncc2Cl)cc1	0%	17%	i	i
CN=C1S/C(=C\c2cccc(Cl)c2Cl)C(=O)N1C	11%	13µM*	i	i
Cc1ccc(-c2nc(C3CCCN(S(=O)(=O)c4ccc(C)c(C)c4)C3)no2)cc1 (stereo not drawn)	·	·	·	i
COC(=O)[C@]1(CNC(=O)Nc2ccc(C)c(Cl)c2)CC(=O)N(C)[C@@H]1c1ccccc1	·	·	·	i
CCCC(=O)OC1=C(C(C)=O)N(Cc2ccccc2)S(=O)(=O)c2ccccc21	·	11µM*	i	i
CCC(C)c1ccc(C(C)NC(=S)NCc2ccc(F)cc2)cc1 (stereo not drawn)	-11%	2%	3.5µM*	i
S=C1NCN(Cc2ccco2)CN1CCc1ccccc1	3%	?	14µM*	i
Cc1cccc(-c2nc3scc(CCNS(=O)(=O)c4ccc5c(c4)OCCO5)n3n2)c1	·	15%	i	i
O=C(Nc1nccs1)C1(c2ccc(Cl)cc2)CC1	-1%	19%	i	i
COc1cccc2c1C(=O)c1c(O)c3c(c(O)c1C2=O)C[C@](O)(C(C)=O)C[C@H]3O[C@@H]1C[C@@H](N)[C@@H](O)[C@@H](C)O1	11µM*	-13%	i	i
CCOc1nc(Nc2ccc(OC)cc2)nc(OCC)n1	-4%	22%	i	i
COc1cc(-c2noc(CCC(=O)Nc3cc(C)ccc3C)n2)cc(OC)c1OC	·	?	i	i
CCOc1nc(Nc2ccccc2)nc(OCC)n1	5%	?	i	i
O=C(NCCc1ccccc1)OCc1cn(-c2cccc(F)c2F)nn1	·	·	·	i
Cc1cc(=O)n(CC=C(Cl)Cl)c2ccccc12	8%	13µM*	i	?
CCCS(=O)(=O)c1nnnn1-c1cccc(OC)c1	-4%	11µM*	i	i
